Sampled rows, rich in hits. Any-hit rate of the full collection: about 15%.
Gal4-VP16 FLuc: counter-screen for ROR gamma inhibitors: Gal4-VP16 reporter | Drosophila S2 Gal4-VP16 UAS-luciferase, luminescence, 20 h | Potency, µM (top dose mostly 53.6 µM), most hits filed as inhibitors | 3.5% of 310,000 active;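 further: Gal4-VP16 expression switched on by copper sulfate through the metallothionein promoter; nearly all actives have a fitted effect of over 50% in size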
ELG1 repair inh: ELG1-dependent DNA repair inhibition | AID 504467 | Potency, µM (series often up to 46.1 µM), most hits filed as inhibitors | 2.3% of 330,000 active | HEK293T ELG1-luciferase reporter, luminescence, 16 h; DNA damage induced by 5-fluorouridine; further: nearly all actives have a fitted effect of over 55% in size
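5-Fluorouridine DNA damage + compound/DMSO, 2,000 cells/well, 16 h, 37 °C/5% CO2. ONE-Glo, 30 min RT, luminescence. Readout = decrease in reporter signal.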
12-LOX inh: blocks human arachidonate 12S-lipoxygenase. purified 12hLO, xylenol orange hydroperoxide absorbance. P18054. 1.1% of 580,000 active. Potency, µM (doses to about 108 µM), hits mostly inhibitors
Target sequence (P18054 whole entry, looked up): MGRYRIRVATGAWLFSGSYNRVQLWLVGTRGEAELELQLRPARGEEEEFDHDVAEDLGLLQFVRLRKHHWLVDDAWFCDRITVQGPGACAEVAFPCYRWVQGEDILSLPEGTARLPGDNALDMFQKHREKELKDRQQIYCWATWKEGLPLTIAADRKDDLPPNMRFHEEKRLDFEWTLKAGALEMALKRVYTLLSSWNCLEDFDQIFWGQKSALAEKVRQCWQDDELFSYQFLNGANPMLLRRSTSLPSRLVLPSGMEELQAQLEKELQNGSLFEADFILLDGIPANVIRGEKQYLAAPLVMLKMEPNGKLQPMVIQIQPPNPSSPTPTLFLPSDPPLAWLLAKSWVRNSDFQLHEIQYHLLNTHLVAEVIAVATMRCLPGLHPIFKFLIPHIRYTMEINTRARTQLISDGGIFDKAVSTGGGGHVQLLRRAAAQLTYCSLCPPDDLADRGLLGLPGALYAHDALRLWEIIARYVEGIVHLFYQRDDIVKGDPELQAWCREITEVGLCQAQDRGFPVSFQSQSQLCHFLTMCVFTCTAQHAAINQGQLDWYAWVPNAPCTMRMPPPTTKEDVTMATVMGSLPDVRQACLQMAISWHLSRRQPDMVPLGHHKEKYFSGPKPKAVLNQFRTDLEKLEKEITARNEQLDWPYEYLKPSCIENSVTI
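Purified human 12hLO at 150 nM in 25 mM Hepes, 0.01% Triton X-100, pH 7.0, preincubated 15 min at room temperature with compound. Reaction started with 40 uM arachidonic acid, 30 min at room temperature. Hydroperoxide measured by Fe-xylenol orange, 573/405 nm absorbance ratio.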
RORgamma inh: inhibitors of mouse ROR gamma transcriptional activity; P51450; Drosophila S2 Gal4-RORgamma UAS-luciferase reporter, 20 h; Potency, µM (top dose mostly 53.6 µM), actives largely listed as inhibitors; 5.4% of 310,000 active; further: nearly all actives have a fitted effect of over 60% in size
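Drosophila S2 cells stably expressing Gal4-DBD/mouse RORγ fusion under metallothionein promoter plus UAS-luciferase; compound 1 h, then 700 uM CuSO4 induction for 20 h at ambient temperature; inhibition read as reduced luminescence.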
TDP1 cell CPT: DT40-hTDP1 cell growth loss with CPT. chicken DT40 Tdp1-/-;hTDP1 cells + 20 nM CPT, ATP luminescence, 48 h. Potency, µM (highest dose often 46.2 µM), usual class: inhibitors. 12% of 420,000 active. AID 686979; further: nearly all actives have a fitted effect of over 55% in size
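Chicken DT40 Tdp1-/- cells stably complemented with human TDP1 were seeded at 400 cells/well in medium containing 20 nM camptothecin, exposed to pin-transferred compounds, and grown at 37 °C for at least 48 hr. Viability was read as ATP luminescence.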
TDP1 cell noCPT: qHTS for Inhibitors of human tyrosyl-DNA phosphodiesterase 1 (TDP1): qHTS in cells in absence of CPT. DT40 Tdp1-/- hTDP1 cells, no CPT, ATP luminescence, 48 h. Potency, µM (titrated, usually from 46.2 µM), most hits filed as inhibitors. 15% of 420,000 active; further: nearly all actives have a fitted effect of over 55% in size
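DT40 Tdp1-/-;hTDP1 cells, no CPT (DMSO vehicle only), 400 cells/well; compounds pin-transferred; ≥48 hr, 37 °C; CellTiter-Glo 30 min RT dark, luminescence read.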
A number is an active result; - = inactive; ? = inconclusive; . = no result shown; ! = a repeat was not active; [ ] = dose if it differs, or a comment. The call rests on the fitted dose curve; in most records, active means well fitted curve in the direction sought with a large enough effect; inconclusive means small, poorly fitted or top-dose-only effect, or another doubt; inactive means no such curve, though single readings can be large; an effect the other way counts as inactive or inconclusive.

SMILES	Gal4-VP16 FLuc	ELG1 repair inh	12-LOX inh	RORgamma inh	TDP1 cell CPT	TDP1 cell noCPT
CCOc1ccc(-c2cc(NC(=O)c3ccccc3)c(C(=O)OC)s2)cc1	.	.	-	.	?	12µM
COc1cc2c(cc1OC)CN(C(=O)Cc1ccccc1)CC2	-	-	-	-	-	-
Cc1onc(-c2ccccc2Cl)c1C(=O)Nc1ccccc1NC(=O)c1ccccc1	.	.	-	.	.	.
CCc1ccc2c(c1)-c1ccccc1S(=O)(=O)N2CC(=O)N1CCC(C(N)=O)CC1	.	.	-	.	.	.
CCc1nnc(NC(=O)CCC(=O)N2CCN(CCc3ccccc3)CC2)s1	-	-	-	-	-	-
Cc1ccccc1-n1c(=S)[nH]c2nc3c(cc2c1=O)COC(C)(C)C3	11µM	-	-	5µM	-	-
C=C(c1ccccc1C)[n+]1ccccc1	-	-	-	-	-	?
CCCOc1cc(C)c(C(C)C)cc1S(=O)(=O)N1CCCC1	.	.	-	.	.	.
CCOC(=O)c1c(C)oc2nc(C)nc(NCc3ccccc3OC)c12	.	.	?	.	12µM	15µM
CCC(C)NC(=O)c1sc2nc(C)c(C(=O)Nc3ccc(C)cc3C)c(-c3ccccc3Cl)c2c1N (stereo not given)	.	.	-	.	15µM	?
COc1ccc(CC(=O)OCC(=O)Nc2ccccc2OC(F)F)cc1OC	.	.	-	.	.	.
COc1ccc(NC(=O)CSc2nncn2C)c([N+](=O)[O-])c1	-	-	-	-	-	-
COc1ccc(C2CC=C(C(C)=O)CN2S(=O)(=O)c2ccccc2)cc1 (stereo not given)	.	.	-	.	?	21µM
O=c1[nH]nc(-c2ccco2)c2c1Nc1nnnn1C2c1cccc(F)c1 (stereo not given)	.	.	-	.	.	.
COc1ccccc1C1(CC(=O)N2CCCCC2)CCOC(C(C)C)C1 (stereo not given)	-	-	-	-	23µM	23µM
N#Cc1c(-c2ccc(Cl)cc2)c(C#N)c(=O)n(N)c1N	-	?	-	-	?	29µM
O=C(Nc1ccc(F)cc1F)C1=C(N2CCOCC2)c2ccccc2S1(=O)=O	.	.	-	.	.	.
OCCC1CN(Cc2c(O)ccc3ccccc23)CCN1CCc1ccccc1 (stereo not given)	-	-	7.1µM	-	?	?
CCCn1nc(C)c(Cn2cc(-c3nccn3C)nn2)c1C	.	.	-	.	.	.
COc1cccc(C2CC(=O)Nc3cc4c(cc32)OCO4)c1OC(C)C (stereo not given)	.	.	-	.	21µM	?
ClCCn1c(CCl)nc2ccc(Cl)cc21	.	.	10µM	.	?	16.4µM
CS(=O)(=O)N1CCN(c2ccccc2NC(=O)c2ccc([N+](=O)[O-])o2)CC1	-	23µM	-	-	3.7µM	8.2µM
O=C(NNC(=O)C1CCCc2ccccc21)c1ccccc1Br (stereo not given)	.	.	-	.	.	.
COc1ccc(Cl)cc1NC(=O)COc1ccccc1F	.	.	-	.	.	.
CC1(C(=O)Nc2cnc3ccccc3c2)CCN1CCc1ccccc1 (stereo not given)	.	.	-	.	?	18.4µM
SMILES	Gal4-VP16 FLuc	ELG1 repair inh	12-LOX inh	RORgamma inh	TDP1 cell CPT	TDP1 cell noCPT
COc1ccc(OC2C(=O)N(c3cc(C)ccc3C)C2c2ccc(OC)c(OC)c2)cc1 (stereo not given)	-	18µM	-	-	?	?
CC(C)(C)C(=O)N1CCN(c2ncnc3scc(-c4ccccc4)c23)CC1	-	?	-	-	?	?
COc1ccc(CCN(Cc2nc3ccccc3c(=O)[nH]2)C(=O)C2CC2)cc1	13µM	?	-	3.2µM	-	-
CCC(C)CCN1C(Nc2ccccc2)=NC[C@@H]1CC(C)C (stereo not given in full)	-	-	-	-	16.4µM	16.4µM
COc1ccc(OC)c(-c2nc(C(=O)NC3CCN(Cc4ccccc4)CC3)cc3c2[nH]c2ccccc23)c1	-	-	-	-	10µM	12µM
COc1ccc2[nH]cc(CCNc3ccnc(-c4ccc(N(C)C)cc4)n3)c2c1	?	.	?	?	1µM	0.92µM
COCCn1c(C)cnc1CC1CCN(C(=O)Nc2ccccc2F)C1 (stereo not given)	.	.	-	.	.	.
COC(=O)c1ccc(C(=O)N(C)Cc2ccsc2)s1	.	.	-	.	.	.
O=C(CSc1n[nH]c(-c2ccccc2Cl)n1)NCCc1ccccc1	.	.	-	.	9.2µM	21µM
Cc1ccc(C)c(CS(=O)(=O)c2cn(CC(=O)N3CCC(C)CC3)c3ccccc23)c1	-	?	-	-	?	16µM
CCCCCc1ccc(C(=O)Cc2ccc(OCC)cc2)cc1	.	.	-	.	.	.
Cc1ccc2c(=O)[nH]c(Cc3ccccc3C(=O)O)nc2c1	-	?	-	-	?	18µM
CCC(Sc1nnc2c(n1)[nH]c1ccccc12)C(=O)Nc1ccccc1OC (stereo not given)	.	.	-	.	?	21µM
COc1cc(NC(=O)CN2CCCCC2)c(C)cc1[N+](=O)[O-]	-	?	-	-	-	-
COCCSc1nnc(NC(=O)c2ccc3c(c2)OCO3)s1	-	?	-	?	-	-
Cc1ccc(NC=C(S(=O)(=O)c2ccccc2)S(=O)(=O)c2ccccc2)c(C)c1	-	-	-	-	?	21µM
CCc1ccc(-c2nc(SCc3nc4cc(S(=O)(=O)N(C)C)ccc4n3CC)n[nH]2)cc1	.	.	-	.	.	.
C=CCNc1ncnc2c1ncn2[C@H]1CN(Cc2ccco2)C[C@@H](CO)O1	.	.	-	.	-	-
CCOc1ccccc1NC(=O)c1ccc2[nH]c(C)c(C)c2c1	-	-	-	-	?	26µM
Cc1ccc(N/N=C/c2ccc3c(c2)OCCO3)cc1Cl	-	?	?	?	-	-
CCOc1cc(N2CCOCC2)c(OCC)cc1NC(=O)c1cccc(S(=O)(=O)N2CC(C)OC(C)C2)c1 (stereo not given)	.	.	-	.	-	?
COc1ccc(CNS(=O)(=O)CCNCc2ccccc2OC)cc1	.	.	-	.	-	-
CC(=O)N=c1sc2ccccc2n1C	-	?	-	-	-	-
COc1cc(C(=O)Nc2ccc3oc(-c4ccc(C)c(Br)c4)nc3c2)cc(OC)c1OC	.	.	-	.	20.6µM	8.2µM
COc1ccc(C(c2nnnn2C2CCCC2)N2CCc3ccccc3C2)cc1OC (stereo not given)	-	-	?	-	?	?
CC(=O)NC(c1cccc(F)c1)c1nc(-c2cnn(C)c2)cs1 (stereo not given)	.	.	-	.	?	23µM
COC(=O)C1=C(C)N(C)C(=O)NC1c1ccc(Br)o1 (stereo not given)	.	.	-	.	.	.
COc1cccc(C(=O)N(CN2CCCC2=O)c2ccccc2OC)c1	-	-	-	-	-	-
COc1cc(OC)cc(C(=O)Nc2ccc3nc4n(c(=O)c3c2)CCCCC4)c1	-	?	-	-	?	11.6µM

High-throughput results from PubChem.
